The structures appear in SMILES notation. The whole screen tested about 340,000 compounds, of which about 6,400 (1.9%) were called active. Not shown: some 4% with an inconclusive outcome. Calls follow the shape of the dose curve; as a rule, active = well fitted falling curve with a large enough effect; inconclusive = small, poorly fitted or top-dose-only effect; inactive = no such curve, though single readings can be large or run the other way. The entries come from a sample that favours actives as a whole. Entries that show only a call come without a potency.

The record followed here is PubChem BioAssay AID651965 (National Center for Advancing Translational Sciences (NCATS), 2013).
Potency is read from the fitted curve at half-maximal effect.

The target in the assay is ATP-dependent Clp protease proteolytic subunit (Bacillus subtilis (strain 168)) (UniProt P80244). Nature of the assay: qHTS Assay for Activators of ClpP. Also: the source files actives as falling curves though it sought activators and does not explain the sign; nearly all actives have a fitted effect of over 65% in size. Conditions: purified B. subtilis ClpP, FRET peptide cleavage, 20 min; series mostly up to 57.5 µM. The gist of the method: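 FRET quenching reversal measured ClpP activation: 10 microg/mL B. subtilis ClpP at pH 8 with the FRET-FV decapeptide, read at 430 nm after 320 nm excitation. The 20-min minus 0-min signal was scaled between DMSO/no-enzyme wells and ADEP (5.8 microM final).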
In general terms: qHTS replaces the single test concentration by a dilution series.
In the case of `CC(=O)Nc1cc(C(=O)NCc2ccc(F)cc2Cl)ccc1Sc1ccc(Cl)cc1`, the Potency result is “inactive”.
Next, `Cn1c(=NC(=O)c2cnccn2)sc2ccccc21`: “inactive”.
Next, `CC(C)(C)C(=O)Nc1cccc(-c2ccc[nH]2)n1`: 12.6 µM (active); `COc1ccccc1NC(=S)N1CCC(NC(=O)C23CC4CC(CC(C4)C2)C3)CC1`: “inactive”.
For `CN1OC[C@@H]2CN(S(=O)(=O)c3cccc4ccccc34)[C@H](c3ccc(N4CCCCC4)cc3)C[C@@H]21`, the Potency entry was “inactive”.
Next, `COCCCn1c(C(=O)NC2CCCCC2)cc2c(=O)n3cccc(C)c3nc21`: “inactive”; `FC(F)(F)c1cc(-c2ccco2)nc(NCc2ccc(Cl)cc2)n1`: 28.2 µM (active).
In the case of `COc1nc(N=C(N)N)nc2c(C)cccc12`, the Potency is 3.16 µM (active).
Next, `COc1ccc(CC(N)c2csc(NC(=O)Nc3ccc(C(C)C)cc3)n2)cc1` (stereo not given): “inactive”; `CCN(CC)C(=O)C1=C(C)N(Cc2ccc(C(C)(C)C)cc2)C(=O)C(CC(=O)NCc2cccc3ccccc23)C1` (stereo not given): “inactive”; `COc1ccc2c(c1OC)C(=O)N(c1ncn[nH]1)C2`: 28.2 µM (active).
Next, `CC1(Oc2ccc(Cl)cc2)CCN(Cc2csc3ccccc23)C1` (stereo not given): “inactive”.
For `COc1ccc(/C=C/c2ccccn2)cc1OC`, the Potency result is “inactive”.
Next, `COc1cccc(-c2ccc3c(c2)N(Cc2ccccc2OC)C(=O)C(C)S3)c1` (stereo not given): “inactive”.
Next, `Cc1ccc(C(=O)NC(=S)NCc2cccnc2)cc1`: “inactive”.
Next, `Cc1nc(SCC(=O)NC2CCCCC2C)c(C#N)c(C)c1C` (stereo not given): “inactive”; `O=C(CC1Nc2ccccc2NC1=O)Nc1ccccc1` (stereo not given): “inactive”; `COc1ccccc1/C=C/C(=O)NC(=S)N1CCOCC1`: “inactive”.
With `CC(C)CN1CCC1(C)C(=O)Nc1ccc(OC(F)F)cc1` (stereo not given), the Potency entry is “inactive”.
As to `CCCNC(=S)N1CCC(NC(=O)C23CC4CC(CC(C4)C2)C3)CC1`, the Potency result was “inactive”.
With `COc1ccc2c(c1)C(=O)Nc1cc(Cl)ccc1N2`, the Potency is 28.2 µM (active).
For `CSc1ccc(CNC(=O)C2(C)CCCN2C)cc1` (stereo not given), the Potency entry was “inactive”.
Next, `CC(=O)OCC(C)n1c(=O)c2ccccc2n1C(C)=O` (stereo not given): “inactive”; `CCOC(=O)[C@]12CCC=C1N(CCC1=CCCCC1)C(=O)[C@H](CC(=O)NCc1ccc(C)o1)C2`: “inactive”; `CCOc1ccc2[nH]c(=O)c(C(c3nnnn3CCOC)N3CCOCC3)cc2c1` (stereo not given): 15.8 µM (active).
In the case of `CCOC(=O)c1[nH]c2ccc(C)cc2c1N=C(C)N(C)C`, the Potency entry was “inactive”.
Next, `COc1ccc(-c2cn[nH]c2-c2ccc(OC)cc2)cc1`: “inactive”; `CN1CCN(c2oc(-c3ccc(COc4ccc(Cl)cc4)o3)nc2C#N)CC1`: 35.5 µM (active).
Next, `COc1cccc(N(CC(=O)Nc2cccc(F)c2)S(C)(=O)=O)c1`: “inactive”.
Next, `Cc1ccc(S(=O)(=O)N2[C@@H](Cc3ccccc3)CO[C@H]2CC(=O)OCc2ccccc2)cc1`: “inactive”.
For the molecule `O=C(COc1ccccc1Cl)N1N=C(c2cccs2)CC1c1ccco1` (stereo not given), the Potency result is “inactive”.
Next, `O=C(NCCCO)/C(=C\C=C\c1ccccc1)NC(=O)c1ccccc1Cl`: 28.2 µM (active).
Next, `COc1ccc(-c2nc(SCC(=O)N3CCCCC3C)n[nH]2)cc1` (stereo not given): “inactive”.
Next, `Cc1ccc(-n2c(N)c(C(=O)N3CCOCC3)sc2=S)c(C)c1`: “inactive”; `CC(C)c1nc(N2CCOCC2)c(C#N)c2c1COC(C)(C)C2`: 15.8 µM (active).
As to `O=C(Nc1ccc2nc(SCC(=O)N3CCc4ccccc43)sc2c1)c1ccccc1F`, the Potency result was “inactive”.
Consider `c1ccc(-n2nc3ccccc3n2)cc1`, for which the Potency was 25.1 µM (active).
Next, `Fc1ccc2cnc(-c3ccccc3)cc2c1`: “inactive”; `COc1ccc(/C=C/c2ccnc3ccccc23)cc1OC`: “inactive”; `O=C(NCCCN1CCOCC1)c1cnn2c(-c3ccccc3)cc(-c3ccccc3)nc12`: 15.8 µM (active).
Regarding `CC(C)C1CCN(C(=O)C2CCC(=O)N(C3CCCCCC3)C2)CC1` (stereo not given), the Potency result was “inactive”.
Next, `CC(=O)Nc1cccc(Nc2ccc(C#N)cc2)c1`: “inactive”; `CCN(Cc1ccccc1)C(=O)c1cn(-c2cccc(OC)c2)c(=O)c2ccccc12`: “inactive”.
Next, `COC(=O)c1cnn2c(C(F)(F)F)cc(-c3ccco3)nc12`: 28.2 µM (active); `COCCNc1nc(-c2ccccc2)nc2c1oc1ccccc12`: “inactive”; `Cc1ccc(C(=O)N/C(=C/C=C/c2ccccc2)C(=O)NCc2ccco2)cc1`: “inactive”.
Next, `COc1ccc(Cn2ccnc2SCC(=O)NCc2ccco2)cc1`: “inactive”; `COc1ccc(Cl)cc1NC(=O)NCC1CCN(Cc2ccccc2F)CC1`: “inactive”.
Take `Nc1ncnc2c1ncn2[C@@H]1O[C@H](C(=O)N2CCSC2)[C@@H](O)[C@H]1O`: the Potency entry is “inactive”.
`c1cc(-c2ccc3[nH]ccc3c2)n2ccnc2c1`: the Potency entry was “inactive”.
With `COc1ccc2c(C)c(CCC(=O)NCc3ccc(OC)c(OC)c3)c(=O)oc2c1`, the Potency entry was “inactive”.
Next, `Cc1nc2ccc(NC(=O)N3CCC(c4ccccc4)C3)cc2nc1C` (stereo not given): 10 µM (active).
Next, `Cc1cccc(C)c1NC(=O)C(c1ccc(C(F)(F)F)cc1)n1c(=O)c(-c2ccco2)nc2ccccc21` (stereo not given): “inactive”; `O=[N+]([O-])c1cc(S(=O)(=O)N2CCCC2)ccc1NN=C1CCCC1`: “inactive”.
Next, `COc1cccc(NC(=O)CN(C)C(=O)c2cc(Cl)nc3ccccc23)c1`: “inactive”; `CN(Cc1ccccc1)C(=O)[C@@H]1CCCN1C(=O)[C@@H]1CCCN1C(=O)c1c(F)cccc1F`: “inactive”.
As to `COc1ccc(S(=O)(=O)N2CCCCC2c2cc(C(=O)NCc3ccc(F)cc3)no2)cc1` (stereo not given), the Potency entry was “inactive”.
Consider `Cc1ccc(-n2nc(C)c(/C=N/NC(=O)c3cccs3)c2Cl)cc1`, for which the Potency result was “inactive”.
Next, `O=C(NCCOc1ccccc1)N1[C@H]2CC[C@@H]1C=C(c1ccc(F)cc1OCc1ccccc1)C2`: “inactive”.
Next, `Cc1ccc(NC(=S)N(CCN(C)C)Cc2cccs2)cc1C`: “inactive”.
Next, `CS(=O)(=O)c1ccc(-c2nnc(NC(=O)c3ccc4c(c3)OCCO4)o2)cc1`: “inactive”; `CN(CCc1ccccn1)C1CCCN(S(=O)(=O)c2ccccc2Cl)C1` (stereo not given): “inactive”.
Turning to `COc1cc(OC)cc(-c2cc3nc(C4CCN(C(=O)OC(C)(C)C)CC4)cc(=O)n3[nH]2)c1`, the Potency is 25.1 µM (active).
As for `CCOC(=O)[C@]12CCCC=C1N(CCC1=CCCCC1)C(=O)[C@H](CC(=O)NCCCCc1ccccc1)C2`, the Potency result was “inactive”.
Next, `C=C1C=C(C(F)F)n2ncc(C(=O)NCCc3ccccc3OC)c2N1`: “inactive”.
